Results reported in PubChem BioAssay AID504339 (National Center for Advancing Translational Sciences (NCATS), 2011).
The campaign covered roughly 390,000 compounds. About 17,000 (4.4%) were called active. Not shown: some 8% with an inconclusive outcome. Only a selection was taken, and actives are over-represented in it overall. Unmarked numbers belong to inactive results. The call rests on the fitted dose curve; in most records, active means well fitted inhibition curve with a large enough effect; inconclusive means small, poorly fitted or top-dose-only effect; inactive means no such curve, though single readings can be large or run the other way.

molecular target: Lysine-specific demethylase 4A (Homo sapiens) (UniProt O75164); experiment: qHTS Assay for Inhibitors of JMJD2A-Tudor Domain; settings: AlphaScreen JMJD2A-Tudor / H3K4me3 peptide binding; series mostly up to 114 µM; activity change, negative = inhibition: at the top concentration; further: nearly all actives have a fitted effect of over 50% in size
Sequence (O75164 whole entry, looked up, the tested form may be a part): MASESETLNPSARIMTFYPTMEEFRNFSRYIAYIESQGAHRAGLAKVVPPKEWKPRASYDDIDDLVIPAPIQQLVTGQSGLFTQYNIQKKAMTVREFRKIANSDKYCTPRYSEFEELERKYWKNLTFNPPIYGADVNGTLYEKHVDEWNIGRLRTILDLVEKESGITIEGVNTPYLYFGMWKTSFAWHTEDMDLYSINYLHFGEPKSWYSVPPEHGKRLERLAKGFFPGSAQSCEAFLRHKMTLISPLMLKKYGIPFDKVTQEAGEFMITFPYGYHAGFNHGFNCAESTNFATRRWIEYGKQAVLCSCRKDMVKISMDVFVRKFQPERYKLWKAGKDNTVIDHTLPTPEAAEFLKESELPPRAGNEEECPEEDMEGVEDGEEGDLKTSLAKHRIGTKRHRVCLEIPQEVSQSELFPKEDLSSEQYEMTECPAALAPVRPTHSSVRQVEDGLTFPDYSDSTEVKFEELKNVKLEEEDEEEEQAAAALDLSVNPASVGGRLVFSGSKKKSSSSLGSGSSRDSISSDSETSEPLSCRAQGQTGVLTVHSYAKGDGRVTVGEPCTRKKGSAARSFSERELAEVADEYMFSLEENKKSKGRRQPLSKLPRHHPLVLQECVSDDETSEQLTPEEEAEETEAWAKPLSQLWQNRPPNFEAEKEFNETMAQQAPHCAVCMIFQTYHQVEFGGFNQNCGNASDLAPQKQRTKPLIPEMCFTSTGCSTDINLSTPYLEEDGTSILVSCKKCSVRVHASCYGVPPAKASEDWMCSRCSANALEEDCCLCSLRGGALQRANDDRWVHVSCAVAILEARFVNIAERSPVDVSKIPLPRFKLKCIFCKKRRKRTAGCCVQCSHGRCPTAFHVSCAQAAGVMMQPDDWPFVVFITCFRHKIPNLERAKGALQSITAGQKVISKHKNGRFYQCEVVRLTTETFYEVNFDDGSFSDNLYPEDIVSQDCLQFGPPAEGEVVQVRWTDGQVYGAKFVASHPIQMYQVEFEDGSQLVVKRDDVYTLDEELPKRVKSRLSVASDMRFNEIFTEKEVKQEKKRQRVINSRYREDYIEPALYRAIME
On the % scale 0 is the no-effect control and ±100 the full control effect; potency means the concentration at half of the fitted maximal effect.

| SMILES | activity change, negative = inhibition | Potency |
| --- | --- | --- |
| COC(=O)c1ccc(NC(=O)CSc2n[nH]c(-c3ccccc3)n2)cc1 | -0.974% | – |
| CCC(C)[C@@H](C(=O)N1CCNCC1)n1cc(CCCCN)nn1 (some centres undefined) | -14.4% | – |
| C=CCN(CC=C)CCOc1ccccc1[N+](=O)[O-] | – | 1 µM (active) |
| COCC(C)N=CC1=C(O)CC(C)(C)CC1=O (centres undefined) | -6.13% | – |
| Cc1cccc(N2CCN(C(=O)c3cc4c(=O)oc5ccccc5c4s3)CC2C)c1 (centres undefined) | -25.3% | – |
| COc1ccc(Nc2cc(C(=O)NCCCN(C)c3ccccc3)c3ccccc3n2)c(OC)c1 | – | 15.8 µM (active) |
| COc1ccccc1CN1CCN(Cc2cc(OC)c(OC)cc2OC)CC1 | – | 7.08 µM (active) |
| Cc1ccccc1NC(=S)N(CCCN1CCOCC1)Cc1cccs1 | -11.6% | – |
| CC1(C)SC2c3ccccc3C(=O)N2[C@@H]1C(=O)NCc1ccco1 (some centres undefined) | -15.6% | – |
| Cc1ccc2[nH]c(=O)c(-c3nc4c(C)cccn4c3NCc3ccco3)cc2c1 | -23.3% [at 11.4 µM] | – |
| O=C(CSC1=Nc2ccccc2C2=NC(c3ccccc3)C(=O)N12)NCC1CCCO1 (centres undefined) | 0.929% | – |
| COc1ccc(-c2cn3nc(N4CCCC(C(=O)NCCCOC(C)C)C4)sc3n2)cc1 (centres undefined) | -17.2% | – |
| O=C(C1CC(=O)N(C2CCCCC2)C1)N1CCN(c2ccccc2)CC1 (centres undefined) | -33.1% | – |
| Cc1cc(OCCCCOc2ccc(C#N)cc2)ccc1[N+](=O)[O-] | 2.11% | – |
| CC(=O)OC(COc1ccc(F)cc1)Cn1cnc2ccccc21 (centres undefined) | – | 79.4 µM (active) |
| CCc1ccc(NC(=O)CN2C(=O)CCSc3ccc(S(=O)(=O)N4CCCC4)cc32)cc1 | -8.95% | – |
| CCC(=O)Nc1cccc(C(=O)OCc2cc(=O)n3nc(CC)sc3n2)c1 | -3.97% | – |
| COc1ccc(S(=O)(=O)NCc2cccn2Cc2cccc(C)c2)cc1 | -8.28% | – |
| COc1ccc(Cl)cc1NC(=O)c1sc2nc3c(cc2c1N)CN(C)CC3 | -8.42% | – |
| CCOc1ccc(S(=O)(=O)NCCCn2ccnc2)cc1NC(C)=O | -4.83% | – |
| CCN1CCN(CCNC(=O)c2ccc(/C=C3/Sc4ccccc4N(Cc4cccc(C)c4)C3=O)cc2)CC1 | – | 50.1 µM (active) |
| O=C(c1ccc2c(c1)N(Cc1ccccc1F)C(=O)c1ccccc1S2(=O)=O)N1CCOCC1 | -8.08% | – |
| CCN(CC)S(=O)(=O)c1ccc2c(c1)N(CC(=O)NCC(C)c1ccccc1)C(=O)CO2 (centres undefined) | -20.5% | – |
| CC(=O)Nc1cc(C(=O)NCc2ccc(F)cc2)ccc1Sc1ccc(F)cc1 | -11.9% | – |
| CC(O)CN(Cc1ccc(Cl)cc1)CC(C)O (centres undefined) | – | 8.91 µM (active) |

| SMILES | activity change, negative = inhibition | Potency |
| --- | --- | --- |
| CC1=C(C(=O)Nc2ccccc2Cl)C(c2cccs2)n2ncnc2N1 (centres undefined) | -9.58% | – |
| CC1CCN(C(=O)Cn2c(=O)n(-c3ccc(Cl)cc3)c(=O)c3c4c(sc32)CCC4)CC1 | -8.53% | – |
| CCC1CCCCN1C(=S)Nc1ccc(C(C)=O)cc1 (centres undefined) | -17.2% | – |
| COc1ccc2c(c1)c(N1CCCC1=O)c(C(=O)Nc1ccccc1C(F)(F)F)n2C | -2.07% | – |
| Cc1ccc2c(c1)C1CN(C)CCC1N2C(=S)Nc1ccc(OC(F)F)cc1 (centres undefined) | -26.8% | – |
| COc1ccc(Cc2nnc(NC(=O)Cc3cccs3)s2)cc1 | – | 28.2 µM (active) |
| CCOC(=O)c1ccc(-c2ccc(/C=C(\C#N)C(=O)Nc3ccc(C)cc3)o2)cc1 | -26.2% | – |
| COC(=O)C1=C(C)NC2=C(C(=O)c3ccccc32)C1c1ccc(-c2ccc(C(=O)O)cc2)o1 (centres undefined) | -17.6% [at 11.4 µM] | – |
| O=C1C[C@@H](c2ccc3ccccc3c2)N1S(=O)(=O)c1ccccc1[N+](=O)[O-] | -23.4% | – |
| O=C(Nc1nnc(Cc2ccc(Cl)cc2)s1)c1cccnc1 | -2.94% | – |
| CC(C)c1ccc(C2CC(=O)N3CN(C4CCCCC4)CSC3=C2C#N)cc1 (centres undefined) | – | 25.1 µM (active) |
| O=C(N/N=C/c1ccccn1)c1cccnc1 | – | 79.4 µM (active) |
| CCC(C)NCCOCCOc1ccc(Br)cc1C (centres undefined) | – | 28.2 µM (active) |
| CCc1ccc(CN(Cc2ccco2)C(=O)COc2ccc(Cl)c(C)c2)cc1 | 21.1% | – |
| O=C(CCS(=O)(=O)c1cc(Br)cc2c1N(C(=O)C1CC1)CC2)Nc1ccc(C(F)(F)F)cc1 | -14% | – |
| COc1cc(Cl)c(NC(=O)C(NS(=O)(=O)c2cccs2)C(C)C)c(OC)c1 (centres undefined) | -6.62% | – |
| CN(Cc1ccccc1)S(=O)(=O)c1ccc(F)c(C(=O)Nc2cccc(Cl)c2Cl)c1 | -7.03% | – |
| Cc1ccc2nc(COc3ccccc3NC(=O)Nc3ccc(F)c(Cl)c3)cc(=O)n2c1 | -14.3% | – |
| Cc1cc(C)c2oc(-c3cccc(NC(=O)c4cccc(F)c4)c3C)nc2c1 | -10.8% | – |
| COc1ccc(-n2c(C)csc2=S)cc1 | -12.8% | – |
| Cc1cccc(C(=O)N2CCc3cc(CNC(=O)Cc4ccc(F)cc4)ccc32)c1 | -23.3% | – |
| CC(=O)Nc1nc(N(C)C)nc(N(C)C)n1 | -0.687% | – |
| Cc1cc(NC(=O)C(C)SCC(=O)Nc2ccccc2N2CCCCC2)no1 (centres undefined) | -23.4% | – |
| Cc1ccc(C)c(CNC(=O)c2cc3ccccn3n2)c1 | -3.25% | – |
| Cc1ccc(NC(=O)Cn2c(=O)n(-c3ccccc3)c(=O)c3c4c(sc32)CCCC4)cc1 | -2.39% | – |

| SMILES | activity change, negative = inhibition | Potency |
| --- | --- | --- |
| Cc1ccccc1CS(=O)(=O)CC1Nc2ccc(C(=O)NCc3ccc(Cl)cc3)cc2NC1=O (centres undefined) | -0.647% | – |
| COc1cccc(-n2c(=S)sc3c(=O)n(-c4ccccc4C)c(SCC(=O)O)nc32)c1 | -2.8% | – |
| Cc1cccc(Cn2c(CN3CCC(C(=O)NCc4ccccc4Cl)CC3)cc3ccccc32)c1 | -7.67% | – |
| O=C(NC1(C(F)(F)F)N=C(c2ccccc2)N(C2CCCCC2)C1=O)c1ccccc1F (centres undefined) | -15.3% | – |
| COc1ccc(C2C(C#N)=C(N)Oc3n[nH]c(C)c32)cc1CN1CCN(c2ccc(F)cc2)CC1 (centres undefined) | – | 44.7 µM (active) |
| N#Cc1nc(-c2ccc(OCc3ccccc3)cc2)oc1NCCCN1CCOCC1 | – | 35.5 µM (active) |
| COC(=O)CN1C(=O)CSc2ccc(S(=O)(=O)Nc3cc(C)ccc3C)cc21 | -13.4% | – |
| CCc1ccc(NC(=O)CCCc2nnc3n(CCCOC)c(=O)c4sccc4n23)cc1 | -16.5% | – |
| COc1ccc(N(CC(=O)NCCc2ccc(Cl)cc2)S(=O)(=O)c2c(C)nn(C)c2C)cc1 | -6.67% | – |
| OCCN(Cc1ccccc1)Cc1ccc(Cl)cc1 | – | 10 µM (active) |
| CCOC(=O)C1CCN(S(=O)(=O)c2cc(F)ccc2OC)CC1 | -5.63% | – |
| COc1ccccc1Nc1nc(N)nc(CSC(=S)N2CCOCC2)n1 | -7.91% | – |
| c1ccc2c(C[n+]3csc4ccccc43)cccc2c1 | – | 17.8 µM (active) |
| Cc1ccc(-n2c(SCC(=O)c3ccccc3)nc3c([nH]c4ccccc43)c2=O)cc1 | -13.9% | – |
| COc1ccc(C/C(C)=N/NC(=O)c2ccncc2)cc1 | – | 10 µM (active) |
| COc1cccc(-c2n[nH]c3c2C(c2cccc(O)c2)N(C)C3=O)c1 (centres undefined) | -29.2% | – |
| CCC(CC)NC(=O)/C=C/c1cccc([N+](=O)[O-])c1 | 6.03% [at 57.1 µM] | – |
| O=C(CSc1nccn1-c1cccc(F)c1)NC1CCCC1 | -3.47% | – |
| CC(/C=N/NC(=O)c1cc(-c2ccc3ccccc3c2)n[nH]1)=C\c1ccco1 | -32.6% | – |
| CCN1/C(=C/C(=S)Nc2ccccc2)Sc2ccccc21 | – | 50.1 µM (active) |
| COc1ccc(Cl)cc1-n1c(CCC(=O)O)ccc1-c1ccc(C)cc1 | -35.3% | – |
| Clc1ccc(-n2nnnc2CN2CCCCC2)cc1Cl | 6.72% | – |
| O=C(COC(=O)c1ccccc1F)Nc1cc(S(=O)(=O)N2CCOCC2)ccc1N1CCCC1 | -19.7% | – |
| COc1ccccc1NC(=S)N1CCN(C(c2ccccc2)c2ccccc2)CC1 | -21.7% | – |
| CCS(=O)(=O)N1Cc2ccccc2CC1C(=O)Nc1ccc(OC)cc1OC (centres undefined) | -9.15% | – |

| SMILES | activity change, negative = inhibition | Potency |
| --- | --- | --- |
| CC1CCc2noc(NC(=O)c3ccc([N+](=O)[O-])cc3)c2C1 (centres undefined) | -24.3% | – |
| O=C(Nc1ccc(OC(F)(F)F)cc1)c1cc2c(=O)n3ccccc3nc2s1 | – | inactive |
| COc1cc(-c2cc3n(C)c(C)c(CCC(=O)Nc4ccc(F)cc4)c(=O)n3n2)cc(OC)c1OC | -8.06% | – |
| COC(=O)c1cc(NC(=O)CCc2c(C)nc3c4c(C)cc(C)nc4nn3c2C)cc(C(=O)OC)c1 | -13.2% | – |
| COc1ccc(OCc2ccc(-c3nc4ccccc4c(=O)n3N)o2)cc1 | -10.8% | – |
| Cc1ccc(-c2ccc(/C=C(\C#N)C(N)=S)o2)c([N+](=O)[O-])c1 | – | 14.1 µM (active) |
| S=c1[nH]nc(NCCc2ccccc2)s1 | – | 2.51 µM (active) |
| O=C1CC(c2nnc(Cc3ccc(Cl)cc3)o2)CN1c1ccccc1 (centres undefined) | -16.1% | – |
| NS(=O)(=O)c1ccc(NC(=O)C(=O)Nc2ccc3nc4n(c(=O)c3c2)CCCCC4)cc1 | -3.02% | – |
| CC1CCN(CC(O)COc2ccc(C(=O)c3ccccc3)cc2)CC1 (centres undefined) | -12.1% | – |
| Cc1noc2ncnc(NCc3ccccc3Cl)c12 | -13.3% | – |
| Cc1ccc(C)n1-c1nnc(N2CCC(C(=O)NCc3ccc(F)cc3)CC2)s1 | -19.5% | – |
| Cc1nc2ccccn2c(=O)c1NC(=O)c1c(F)cccc1F | -10.1% | – |
| Brc1ccc2c(c1)NC(c1cccnc1)=NC(c1ccccc1)=N2 | -22.3% | – |
| COc1ccc(C(=O)CSc2nccc(=O)[nH]2)cc1 | -14.8% | – |
| COc1ccccc1CNC(=O)c1ccc(CS(=O)c2ccccc2Cl)o1 (centres undefined) | 8.79% | – |
| COCCCNC(NC(=O)c1ccc(C)cc1)C(Cl)(Cl)Cl (centres undefined) | 0% | – |
| Cc1ccc(S(=O)(=O)N2CCN(c3nc(-n4cnc5ccccc54)nc4ccccc34)CC2)cc1 | -23.4% | – |
| CSc1ccc(CNCCN2CCOCC2)cc1 | -23.6% | – |
| Oc1ccc(/C=N/N(Cc2ccccc2)c2ccccc2)cc1 | – | 44.7 µM (active) |
| Cc1ccc2nc(COc3ccc(NC(=O)COc4ccccc4F)cc3)cc(=O)n2c1 | -2.6% | – |
| CCOc1ccccc1NC(=O)C1CCCN(S(=O)(=O)c2cn(C)cn2)C1 (centres undefined) | -10.6% | – |
| COc1ccccc1C(=O)N(Cc1ccc(C)o1)C1CCS(=O)(=O)C1 (centres undefined) | 2.07% | – |
| Cc1cccc(C2CC(=O)Oc3c2c(=O)n(C)c2ccccc32)c1 (centres undefined) | -23.5% | – |
